Experimental data as given in the supplement of paper PMC9135407.
“And” between values parts separate entries of the source, which are not always exact repeats. Identical values can stand only once. Counter-ions that a name gives are not always drawn. The campaign covered roughly 5,800 compounds. About 620 (11%) showed activity. Only a selection was taken, and actives are over-represented in it overall. Unmarked numbers belong to inactive results.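 How the source made its calls: active = score above a cut-off or among the top three wells of a plate; in these data no inactive exceeds 0.85.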

Test system: primary human hepatic stellate cells (donor 1)
Assay: scaled lipid accumulation score (0 = DMSO-like, 1 = nortriptyline-like); higher = stronger HSC inactivation (lipid re-accumulation), active = hit call of the paper
Settings: 48 h
Description: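 Primary lipid accumulation screen in primary human hepatic stellate cell myofibroblasts (donor 1, passage 8) in 384-well plates. 100 nL of library compound was pin-transferred into 30 µL medium in duplicate, and cells were treated for 48 h. The 'Scaled' score combines distance from plate baseline, toxicity and reproducibility penalties, and is normalised to nortriptyline (positive) and DMSO (negative) controls on each plate. A hit is defined as scaled >0.85 or among the top 3 wells per plate.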

[1] = library stock concentration: 10 mM
[2] = library stock concentration: 1 mM
[3] = library stock concentration: 3.33 mM
[4] = library stock concentration: 6.4 mM
[5] = library stock concentration: 80 uM
[6] = library stock concentration: 400 uM
[7] = library stock concentration: 2 mM

Cc1cc2c(cc1Cl)N(C(=O)Nc1ccnc3ccccc13)CC2
scaled lipid accumulation score [1]: 1.08 (active)

Cn1ccc2cc3c(cc21)CCN3C(=O)Nc1cccnc1
scaled lipid accumulation score [1]: ≤ 0 and ≤ -0.006

Cc1cc2c(cc1Cl)N(C(=O)Nc1ccc(Oc3cccnc3C)nc1)CC2
scaled lipid accumulation score [1]: 0.832

CC(=Nc1ccccc1N)c1c(C)cc(=O)n(O)c1O
scaled lipid accumulation score [1]: ≤ 0

CCCCCCCCCCCCCCCCOC[C@H](COP(=O)([O-])OCC[N+](C)(C)C)OC(=O)CCC [Butanoyl PAF]
scaled lipid accumulation score [2]: ≤ 0

CO[C@H]1C[C@@H]2CC[C@@H](C)[C@@](O)(O2)C(=O)C(=O)N2CCCC[C@H]2C(=O)O[C@H]([C@H](C)C[C@@H]2CC[C@H](n3cnnn3)[C@H](OC)C2)CC(=O)[C@H](C)/C=C(\C)[C@@H](O)[C@@H](OC)C(=O)[C@H](C)C[C@H](C)/C=C/C=C/C=C/1C [Zotarolimus(ABT-578)]
scaled lipid accumulation score [3]: 0.109 | scaled lipid accumulation score [1]: ≤ 0

OC[C@H]1NC[C@@H](O)[C@@H](O)[C@@H]1O [1-Deoxymannojirimycin hydrochloride]
scaled lipid accumulation score [1]: ≤ -0.006 | scaled lipid accumulation score (library stock concentration: 25.1 mM): ≤ -0.012

CCCCC(C)(C)[C@H](O)/C=C/[C@H]1C=CC(=O)[C@@H]1C/C=C\CCCC(=O)O [16,16-dimethyl Prostaglandin A2]
scaled lipid accumulation score [2]: ≤ 0

C#CC1(O)CC[C@H]2[C@@H]3CCC4=CC(=O)CC[C@@H]4[C@H]3CC[C@@]21CC (stereo partly drawn) [Norgestrel]
scaled lipid accumulation score [2]: 0.037 | scaled lipid accumulation score [1]: 0.03

C#C[C@]1(O)CCC2C3CCC4=CC(=O)CC[C@@H]4C3CC[C@@]21CC (stereo partly drawn) [Norgestrel]
scaled lipid accumulation score [4]: 1.05 (active)

C#C[C@]1(O)CC[C@H]2[C@@H]3CCC4=CC(=O)CC[C@@H]4[C@H]3CC[C@@]21CC
scaled lipid accumulation score [1]: 0.195

C#C[C@]1(O)CC[C@H]2[C@@H]3CCC4=CC(=O)CC[C@@H]4[C@H]3CC[C@@]21CC [Norgestrel-(-)-D]
scaled lipid accumulation score: ≤ 0

C#C[C@]1(O)CC[C@H]2[C@@H]3CCC4=CC(=O)CC[C@@H]4[C@H]3CC[C@@]21CC [Levonorgestrel]
scaled lipid accumulation score [2]: ≤ 0 | scaled lipid accumulation score [3]: ≤ 0 | scaled lipid accumulation score [4]: 0.107 | scaled lipid accumulation score [1]: 0.727

Nc1nc2c(nc(O)n2[C@@H]2O[C@H](CO)[C@@H](O)[C@H]2O)c(=O)[nH]1 [8-hydroxy Guanosine]
scaled lipid accumulation score [2]: ≤ 0

CCCCC[C@H](O)/C=C/[C@@H]1[C@H]2C/C(=C\CCCC(=O)O)C[C@H]2C[C@H]1O [5-cis Carbaprostacyclin]
scaled lipid accumulation score [2]: ≤ 0

O=C1OC[C@H](Cc2cccc(O)c2)[C@H]1Cc1cccc(O)c1
scaled lipid accumulation score [2]: ≤ 0

O=C(Nc1cccc(Nc2nccc(Nc3cccc(C(F)(F)F)c3)n2)c1)C1CC1 [Aurora Kinase Inhibitor III]
scaled lipid accumulation score [3]: 0.0325

CCN(CC)CCCCNc1ncc2c(n1)N(C)C(=O)N(c1c(Cl)c(OC)cc(OC)c1Cl)C2
scaled lipid accumulation score [5]: ≤ -0.008 | scaled lipid accumulation score [6]: ≤ -0.008 | scaled lipid accumulation score [7]: ≤ -0.001 | scaled lipid accumulation score [1]: 0.416

CCN(CC)CCCCNc1ncc2cc(-c3cc(OC)cc(OC)c3)c(NC(=O)NC(C)(C)C)nc2n1 [listing 1 of 3 here]
scaled lipid accumulation score [7]: 1.12 (active) | scaled lipid accumulation score [1]: 1.22 (active)

CCN(CC)CCCCNc1ncc2cc(-c3cc(OC)cc(OC)c3)c(NC(=O)NC(C)(C)C)nc2n1 [listing 2 of 3 here]
scaled lipid accumulation score [3]: 1.34 (active) | scaled lipid accumulation score [1]: 1.01 (active)

CCN(CC)CCCCNc1ncc2cc(-c3cc(OC)cc(OC)c3)c(NC(=O)NC(C)(C)C)nc2n1 [listing 3 of 3 here]
scaled lipid accumulation score [5]: ≤ 0 | scaled lipid accumulation score [6]: ≤ 0

COc1cc(OC)cc(-c2cc3cnc(N)nc3nc2NC(=O)NC(C)(C)C)c1
scaled lipid accumulation score [1]: ≤ 0

CCN(CC)CCNC(=O)COc1ccc(OC)cc1 [Mefexamide]
scaled lipid accumulation score (library stock concentration: 6.3 mM): 0.018 | scaled lipid accumulation score [1]: ≤ 0

CCN(CC)CCNC(=O)COc1ccc(OC)cc1 [Mefexamide hydrochloride]
scaled lipid accumulation score: ≤ 0

CCCCCCCCCCCCCC=CC(O)C(CO)NC(=O)CCCCCCCCCCCCCCCCCCCCCCC (stereo not drawn) [Lignoceric Ceramide]
scaled lipid accumulation score [2]: ≤ 0

Nc1nc2ccc(Cl)cc2n2c(-c3ccccc3)nnc12
scaled lipid accumulation score [1]: 0.049

CCCCC#Cc1nc(NC)c2ncn([C@@H]3O[C@H](CO)[C@@H](O)[C@H]3O)c2n1
scaled lipid accumulation score [1]: ≤ 0 and ≤ -0.006

CC(C(C)N1CC(=O)NC(=O)C1)N1CC(=O)NC(=O)C1 (stereo not drawn)
scaled lipid accumulation score (library stock concentration: 17.7 mM): ≤ -0.012

C=N[C@@H](C(=O)N[C@@H]1C(=O)N2[C@@H]1SC(C)(C)[C@@H]2C(=O)O)c1ccccc1 [Metampicillin sodium salt]
scaled lipid accumulation score: ≤ 0

CC(=O)Oc1c(C)cccc1C(=O)O
scaled lipid accumulation score [1]: ≤ 0

CCCCC[C@@](C)(O)/C=C/[C@@H]1[C@@H](C/C=C\CCCC(=O)OC)[C@@H](O)C[C@H]1O [15(R)-15-methyl Prostaglandin F2.alpha. methyl ester]
scaled lipid accumulation score [2]: ≤ 0

Cn1cc(CNCC2CCN(c3ncc(C(=O)NO)cn3)CC2)c2ccccc21 [listing 1 of 2 here]
scaled lipid accumulation score [1]: 0.985 (active)

CN1CCc2c(c3ccccc3n2Cc2ccc(C(=O)NO)cc2)C1 [Tubastatin A]
scaled lipid accumulation score [3]: ≤ 0 | scaled lipid accumulation score [1]: ≤ 0

CN1CCc2c(c3ccccc3n2Cc2ccc(C(=O)NO)cc2)C1 [Tubastatin A HCl]
scaled lipid accumulation score [3]: ≤ 0 | scaled lipid accumulation score [1]: 0.218

Cn1cc(CNCC2CCN(c3ncc(C(=O)NO)cn3)CC2)c2ccccc21 [listing 2 of 2 here]
scaled lipid accumulation score [3]: 0.478

O=C(C[S+]([O-])Cc1ccco1)NC/C=C\COc1cc(CN2CCCCC2)ccn1 (stereo not drawn) [Lafutidine]
scaled lipid accumulation score [3]: ≤ 0 | scaled lipid accumulation score [1]: ≤ 0

C=CCc1ccccc1OCC(O)CNC(C)C (stereo not drawn) [Alprenolol hydrochloride]
scaled lipid accumulation score: 0.634 | scaled lipid accumulation score [1]: 0.5

N=C(CC(O)COc1ccccc1-c1ccccc1)N1CCCCC1 (stereo not drawn)
scaled lipid accumulation score [1]: 0.781

CC(COc1ccccc1Cc1ccccc1)N1CCCCC1.O=P(O)(O)O (stereo not drawn)
scaled lipid accumulation score [1]: 1.02 (active)

C=CCc1ccccc1OCC(O)CNC(C)C (stereo not drawn) [Alprenolol HCl]
scaled lipid accumulation score (library stock concentration: 8 mM): 0.203

O=c1ncc(F)c[nH]1 [5-fluoro-2-pyrimidone]
scaled lipid accumulation score [1]: ≤ 0
